Compound activity (PubChem BioAssay)
Most compounds without a hit are left out; they make up all but 2.2% or so of the library.
S2 tox = viability counter-screen for ATXN expression inhibitors; S2 cells (HEK-293 line with an ATXN2-luciferase reporter) viability, CellTiter-Fluor protease fluorescence, 24 h; Potency, µM (series often up to 56.7 µM), actives largely listed as cytotoxic; 400,000 compounds, 0.49% hits; note: nearly all actives have a fitted effect of over 40% in size
HepG2 tox-1 = HepG2 cytotoxicity, counter-screen for TGF-b inhibitors; 410,000 compounds, 0.76% hits; AID 588856; Potency, µM (titrated, usually from 46.1 µM), hits mostly cytotoxic; HepG2 CAGA-GFP viability, ATP luminescence, 18 h
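CellTiter-Glo luminescence gave cytotoxicity after 18 hours at 37 degrees C. The cells were HepG2 CAGA-GFP in 1% FBS DMEM, stimulated with 500 pg/mL TGF-beta after compound addition. %Activity was normalised to no-cell wells (complete cell-killing) and DMSO (no toxicity), and curves were fitted and classified.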
ATXN2 expr inh = inhibitors of ATXN2 expression; HEK-293 ATXN2-luciferase reporter, luminescence, 24 h; Potency, µM (titrated, usually from 57 µM), most hits filed as inhibitors; 360,000 compounds, 0.72% hits; AID 1745845; note: nearly all actives have a fitted effect of over 55% in size
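qHTS (up to 57 uM final) was run with 24 h compound exposure of reporter cells at 37 °C. Each well was multiplexed: SteadyGlo luminescence measured ATXN2-luciferase expression after a fluorogenic Gly-Phe-AFC viability readout (25 uM final).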
LDHA inh = inhibitors of human lactate dehydrogenase A; P00338; purified LDHA, NADH/diaphorase-resazurin fluorescence; stronger effect = lower value; activity change, % (values are at about 110 or 230 µM); 480,000 compounds, 0.15% hits; in the data active = activity change below about -30%; inconclusive = mostly about -25% to -30%
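LDH5 2 nM; NADH 0.06 mM, pyruvate 0.2 mM; 200 mM Tris pH 7.4, EDTA, Tween-20; 5 min RT. Detection: diaphorase 0.133 mg/mL + resazurin 37 µM, fluorescence ex540/em590 at 0 and 20 min; normalized to enzyme-free and DMSO wells.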
mIDH1 inhibitor = human IDH1 R132H inhibition | O75874 | IDH1-R132H enzyme, NADPH consumption, diaphorase/resazurin fluorescence | Potency, µM (doses to about 76.6 µM), hits mostly inhibitors | 390,000 compounds, 0.093% hits | AID 602179; note: nearly all actives have a fitted effect of over 65% in size
Target sequence (O75874 whole entry R132H, stated change not applied): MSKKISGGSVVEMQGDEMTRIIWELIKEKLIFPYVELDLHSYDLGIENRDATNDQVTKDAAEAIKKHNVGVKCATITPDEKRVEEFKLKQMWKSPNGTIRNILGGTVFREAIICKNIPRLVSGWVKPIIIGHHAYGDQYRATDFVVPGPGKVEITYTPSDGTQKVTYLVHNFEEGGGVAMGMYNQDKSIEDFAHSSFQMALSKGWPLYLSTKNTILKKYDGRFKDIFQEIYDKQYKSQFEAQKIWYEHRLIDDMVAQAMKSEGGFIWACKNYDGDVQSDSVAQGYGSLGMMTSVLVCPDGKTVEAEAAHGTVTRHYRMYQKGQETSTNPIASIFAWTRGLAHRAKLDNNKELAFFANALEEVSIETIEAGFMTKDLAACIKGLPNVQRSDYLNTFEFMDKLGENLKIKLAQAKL
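IDH1-R132H (0.5 ug/mL dispensed) in pH 7.5 Tris buffer was preincubated 30 min with compound, then given a substrate mix of 0.016 mM NADPH and 2 mM alpha-KG for 80 min at room temperature; remaining NADPH was read by diaphorase/resazurin fluorescence.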
TGFb SMAD3 inh = TGF-b pathway inhibition | 410,000 compounds, 1.2% hits | Potency, µM (top dose mostly 46.1 µM), hits mostly inhibitors | HepG2 CAGA-GFP TGF-b/SMAD3 reporter, GFP fluorescence, 18 h; TGF-beta stimulated, 500 pg/mL final; note: nearly all actives have a fitted effect of over 65% in size
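Inhibition was scored as loss of TGF-beta-induced (500 pg/mL final, 18 hours, 37 degrees C) GFP in HEPG2 cells carrying a CAGA-GFP reporter, in DMEM with 1% FBS. Well GFP was summed per cell; Activity was normalised to unstimulated and stimulated DMSO wells, then concentration-response fitting.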
TGFb confirm = TGF-b pathway inhibition, cherry-pick retest | shares compounds with TGFb SMAD3 inh | HepG2 CAGA-GFP TGF-b reporter, GFP fluorescence, 18 h; cells stimulated with TGF-beta, 500 pg/mL | Potency, µM (highest dose often 46.1 µM), hits mostly inhibitors | 1,600 compounds, 63% hits | AID 720534; note: nearly all actives have a fitted effect of over 65% in size
HepG2 tox-2 = counter-screen for TGF-b inhibitors: cytotoxicity in HepG2 cells | shares compounds with TGFb SMAD3 inh | HepG2 CAGA-GFP viability, ATP luminescence, 18 h; cells stimulated with TGF-beta, 500 pg/mL | Potency, µM (top dose mostly 46.1 µM), usual class: inhibitors | 1,600 compounds, 27% hits; note: nearly all actives have a fitted effect of over 70% in size
CCL64 TGFb inh = TGF-b inhibition, CCL64 orthogonal assay | shares compounds with TGFb SMAD3 inh | CCL64 CAGA-GFP reporter, TGF-b stimulated, GFP fluorescence, 18 h | Potency, µM (doses to about 46.1 µM), hits mostly inhibitors | 1,600 compounds, 41% hits | AID 720536; note: nearly all actives have a fitted effect of over 65% in size
TGFb COP inh = TGF-b inhibition validated with COP promoter | shares compounds with TGFb SMAD3 inh | HepG2 COP-GFP TGF-b reporter, GFP fluorescence, 18 h; cells stimulated by added recombinant TGF-beta | Potency, µM (titrated, usually from 46.1 µM), actives largely listed as inhibitors | 1,600 compounds, 3% hits | AID 720537; note: nearly all actives have a fitted effect of over 70% in size
A number is an active result; - = inactive; ? = inconclusive; . = no result shown; ! = not active in a repeat; [ ] = another dose, or the depositor's remark. Unless noted, calls come from the whole dose curve; as a rule, active = well fitted curve in the direction sought with a large enough effect; inconclusive = small, poorly fitted or top-dose-only effect, or another doubt; inactive = no such curve, though single readings can be large; an effect the other way counts as inactive or inconclusive.

SMILES	S2 tox	HepG2 tox-1	ATXN2 expr inh	LDHA inh	mIDH1 inhibitor	TGFb SMAD3 inh	TGFb confirm	HepG2 tox-2	CCL64 TGFb inh	TGFb COP inh
COc1cc(C2c3cc4c(cc3OC(NCc3ccccc3)C2C)OCO4)cc(OC)c1OC (configuration not stated)	?	-	-	-	-	2.8µM	7.3µM	-	?	-
Cc1ccc2nc(N3CCN(C(=O)c4ccc(F)cc4)CC3)c(C#N)cc2c1	-	-	.	-	-	10µM	?	-	?	-
COC(=O)c1ccc2nc(-c3ccco3)c(Cc3cccc(F)c3)n2c1	-	-	-	-	.	14µM	21µM	-	?	-
Cc1ccc(C2(c3noc(CN(C)Cc4cnn(C)c4)n3)CCCC2)cc1	-	-	-[11.3 µM]	-	-	-	.	.	.	.
CCc1cccc(NC(=O)CC2SC(N3CCCC3)=NC2=O)c1 (configuration not stated)	-	-	-	-	-	-	.	.	.	.
COc1ccc(C(=O)C(CCC(CNC(C)(C)C)C(=O)c2ccc(OC)cc2)CNC(C)(C)C)cc1 (configuration not stated)	?	-	?	-	-	7.08µM	?	18.4µM	4.11µM	?
Cc1cccc(OCCNC(=O)c2cncc(Br)c2)c1	-	-	.	-	-	?	.	.	.	.
CCOc1ccc(CCN2C(=S)N([C@@H](CC(C)C)CN3CCCC3CN3C(=S)NC[C@@H]3Cc3ccc(O)cc3)C[C@@H]2Cc2ccc(O)cc2)cc1 (some centres not stated)	?	13µM	?	-	-	7.1µM	21µM	?	13µM	-
Cc1ccccc1CS(=O)(=O)c1nnc([C@H](CC(C)C)NC(=O)OC(C)(C)C)o1	?	-	?	-	-	5µM	3.7µM	?	5.8µM	?
CCN(CC)S(=O)(=O)c1ccc2oc(SCC(=O)Nc3cc(C)on3)nc2c1	-	-	?	-	-	10µM	?	?	-	-
CCCCC(=O)N(C)c1c(CC)nc2c(OCC3CCCCC3)cccn12	-	-	?	-	.	?	.	.	.	.
CCN1CCN(C(=O)C(=O)c2cn(CC(=O)N3CCCCCC3)c3ccccc23)CC1	-	-	-	-	-	-	.	.	.	.
Clc1ccc2nc(-c3cccc(Br)c3)c(Cc3ccsc3)n2c1	-	-	-	-	.	10µM	?	?	?	-
Oc1ccc(N=Nc2n[nH]c(-c3ccccc3)n2)cc1	?	-	-	-	-	-	.	.	.	.
CCCn1cc(S(=O)(=O)c2ccccc2)c(=O)c2cc(F)c(N3CCCCC3)cc21	.	-	.	-	-	-	.	.	.	.
c1ccc(Nc2nc(-c3ccncc3)nc3ccccc23)cc1	-	-	-	-	-	-	-	-	-	-
Cc1ccc(NC(=O)COC(=O)C2(c3ccc(Cl)cc3)CCCC2)cc1	?	-	?	-	-	10µM	?	?	?	-
O=C(CCS(=O)(=O)c1ccccc1)Nc1nc2ccc(F)cc2s1	-	-	-	-	-	3.5µM	1.2µM	-	10µM	-
COCCNc1nc2c(c(=O)n(Cc3cccc(Cl)c3)c(=O)n2C)n1C	-	-	-	-	-	-	.	.	.	.
CCNc1nc(N)c(C(=O)c2ccc(Cl)s2)s1	-	-	-	-	-	12.6µM	6.51µM	?	?	-
CC(=NNc1nc2ccccc2o1)c1cc2ccccc2cn1	-	-	?	-	-	0.32µM	?	18µM	?	-
CCN(CC)S(=O)(=O)c1ccc(Cl)c(C(=O)NNC(=O)c2csc(N3CCOCC3)n2)c1	-	-	-	-	-	-	.	.	.	.
COc1ccc(C(=O)CSc2cc(C)nc(SCC(=O)c3ccc(C)cc3)n2)cc1	-	-	-	-	-	?	?	-	-	-
CCC(=O)Nc1c(S(=O)(=O)c2ccccc2)c2nc3ccccc3nc2n1C(C)c1ccccc1 (configuration not stated)	-	-	-	-	-	13µM	?	-	?	-
CC(=O)Nc1ncnc2c1c(-c1ccc(Cl)cc1)nn2C(C)(C)C	?	-	?	-	-	3.5µM	2.6µM	?	?	?
CCOC(=O)N1CCC(NC(=O)C2CCN(C(=O)c3cc4sccc4n3CC)CC2)CC1	?	-	-	-	-	-	.	.	.	.
CC[C@]12c3[nH]c4ccc(Cl)cc4c3CCN1C(=O)[C@@H](CC(=O)NCC13CC4CC(CC(C4)C1)C3)C[C@@H]2C(=O)N1CCN(C(=O)C2CC2)CC1	?	-	25µM	-	-	10µM	9.2µM	?	23µM	-
COc1ccccc1/C=C/C(=O)N1CCc2cc(OC)c(OC)cc2C1C (configuration not stated)	-	-	-	-	-	14µM	12µM	?	-	-
COc1ccc(C[C@H]2CN3C(=NC[C@@H]3C(C)C)N2CCNC(=O)CCC2CCCCC2)cc1	?	-	-	-	-	-	.	.	.	.
CN(C)S(=O)(=O)N1CCN(C(=O)N2CCCCC2)CC1	-	-	-	-	-	-	.	.	.	.
